Laboratory results: PubChem BioAssay (NCI)
This is part of a sample that, as a whole, favours compounds with a hit. Of some 83,000 tested, about 20% had one in any assay.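 Single-dose data. Exposure time 48 hours. Values below 10 considered active.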 Values without a mark were called inactive. Calls of active or inactive are those of the source.

Columns and labels:
Assay in all cases: NCI-60 one-dose screen, 48 h (100 = growth as untreated, 0 = no growth, -100 = all killed)
Conditions in all cases: 10 µM unless noted
HCT-15 colon = tested on: HCT-15 colon
HT29 colon = tested on: HT29 colon
SNB-75 CNS = tested on: SNB-75 CNS
SNB-19 CNS = tested on: SNB-19 CNS
U251 CNS = tested on: U251 CNS
PC-3 prostate = tested on: PC-3 prostate
SK-MEL-5 melanoma = tested on: SK-MEL-5 melanoma
UACC-62 melanoma = tested on: UACC-62 melanoma
LOX IMVI melanoma = tested on: LOX IMVI melanoma
SK-MEL-28 melanoma = tested on: SK-MEL-28 melanoma

SMILES	growth (HCT-15 colon)	growth (HT29 colon)	growth (SNB-75 CNS)	growth (SNB-19 CNS)	growth (U251 CNS)	growth (PC-3 prostate)	growth (SK-MEL-5 melanoma)	growth (UACC-62 melanoma)	growth (LOX IMVI melanoma)	growth (SK-MEL-28 melanoma)
COc1ccc(OC)c(NC(=O)CCCCCCNC(=O)C(O)(O)C(F)(F)F)c1	59.4%	23.6%	56.1%	63.5%	41.8%	51.4%	16.6%	13%	32.3%	35.6%
O=C(NNc1nc2cc(F)cc(F)c2n2cccc12)c1cccnn1	27.9%	30.2%	24.5%	21.6%	15.3%	30.7%	-31.3% (active)	9.53% (active)	6.98% (active)	23.9%
Nc1cc(C(=O)N/N=C\c2ccc(OC(F)F)c(OC3CCCC3)c2)nn1CC(O)c1ccccc1 (stereo not given)	99.1%	98.2%	84.1%	96.4%	94.7%	80.7%	97.1%	89.4%	99.1%	115%
COc1ccc([C@H]2C(=O)N(c3cc(OC)c(OC)c(OC)c3)[C@@H]2c2ccc(OC)c(O)c2)cc1	9.51% (active)	-3.08% (active)	40.2%	28.3%	15.7%	20.9%	-23% (active)	33.1%	13.1%	63.7%
Cn1cc(-c2nnc(N)nc2-c2c[nH]c3ccc(Br)cc23)c2cc(Br)ccc21	91.3%	97.1%	82.3%	98.7%	99.7%	102%	101%	97.7%	101%	101%
N#CC1=C2NCCCNc3oc(nc3C#N)Cc3ccccc3CC(=N1)O2	74.8%	102%	92%	93.2%	96.1%	91.9%	99.1%	87.5%	8.01% (active)	102%
O=C(CSc1nnc(-c2cccs2)n1-c1ccccc1)Nc1ccccc1	80.3%	91.1%	-0.436% (active)	54.1%	84.3%	83%	80.1%	67.7%	71.9%	76.9%
COc1ccc(/C=N/NC(=O)c2c(N)nn(C)c2Nc2ccccc2)cc1	19.1%	18.6%	35.1%	36.8%	33.3%	55.9%	57.2%	23.7%	18.9%	57.5%
CN(C)S(=O)(=O)c1ccc(-c2nc(C(Cl)Cl)nc3cc(-c4ccc(F)cc4)nn23)cc1	-35.7% (active)	-5.58% (active)	48.3%	23.5%	2.76% (active)	26.7%	55.1%	26%	-6.07% (active)	27.1%
Brc1cc(-c2cc(-c3ccc4c(c3)OCCO4)[nH]n2)cs1	24.4%	22.6%	19.9%	56.9%	40%	61.8%	23.5%	54.7%	42.3%	58.6%
O=C1CSC(c2cn(-c3ccccc3)nc2-c2ccc(Cl)cc2)N1c1ccccc1 (stereo not given)	101%	106%	99.9%	112%	106%	99.7%	99.4%	99%	100%	118%
CN1c2ccccc2Sc2cc(/C=N/Nc3ccnc4cc(Cl)ccc34)ccc21	50.2%	76.5%	104%	94.8%	80.7%	88.6%	94.7%	101%	47.7%	103%
CC(=O)Nc1cc(N2CCOCC2)c2nc(NC(=O)c3[nH]c(C)c(Cl)c3Cl)sc2c1	66.9%	65.1%	17.3%	83.9%	57.8%	64.3%	77.6%	94.8%	57%	67.5%
CNC(=O)c1cc(N2CCc3cc(NC(=O)Nc4ccc(N5CCOCC5)c(C(F)(F)F)c4)ccc32)ccn1	5.54% (active)	28.5%	38.6%	23.1%	29.2%	7.98% (active)	12.9%	-29.8% (active)	12.5%	49.8%
CCN(CC)c1ccc(/C=N/NC(=O)c2ccc(NS(C)(=O)=O)cc2)cc1	20.4%	32.1%	73.3%	39.2%	31.1%	37.2%	4.46% (active)	12.3%	9.94% (active)	23.8%
COc1ccc(-c2c(C(N)=O)c(N)n(Cc3nc4ccccc4[nH]3)c(=O)c2C#N)c(OC)c1	98.4%	113%	88.3%	98.7%	97.2%	97.4%	97.3%	91.6%	96.4%	109%
C#CCOc1ccc(/C=N/Nc2nc(-c3ccc(OC)cc3)cs2)cc1	80.1%	105%	86.2%	87.8%	96.4%	73.1%	70.1%	67.1%	89.7%	102%
O=C(NCCNc1cc(-c2cn(-c3ccccc3)nc2-c2cccc(O)c2)ccn1)Nc1cc(C(F)(F)F)cc(C(F)(F)F)c1	100%	95.7%	75.4%	97%	86.8%	80.7%	96.8%	94.1%	88%	96.9%
COc1ccc(CC(C)=C(c2ccc(OCCN3CCCC3)cc2)c2ccc(OCCN3CCCC3)cc2)cc1	-85.2% (active)	-77.6% (active)	-76.7% (active)	-81% (active)	-70.1% (active)	-73.2% (active)	-96.1% (active)	-88.8% (active)	-86.6% (active)	-92.2% (active)
CN1CCN(Cc2ccc(NC(=O)c3cncc(C#Cc4cnc5ccc(O[C@@H]6CCOC6)nn45)c3)cc2C(F)(F)F)CC1	-40.4% (active)	-54.6% (active)	-98.4% (active)	-48.9% (active)	-72.9% (active)	-40.4% (active)	-97.4% (active)	-76.3% (active)	-96.9% (active)	-82.4% (active)
Clc1ccc(CSc2nnc(-c3ccc(Cl)cc3)n2-c2ccccc2)cc1	93.3%	84%	-0.642% (active)	62%	81.2%	71%	94.3%	85.8%	88.6%	98.8%
O=C(CCCCCCNC(=O)C(O)(O)C(F)(F)F)Nc1ncc(-c2ccc(Br)cc2)s1	3.85% (active)	1.78% (active)	35.9%	2.52% (active)	-35.4% (active)	10.5%	-70.3% (active)	-52.1% (active)	-89.7% (active)	3.46% (active)
NS(=O)(=O)c1ccc(Nc2nc(N/N=C/c3ccc4c(c3)OCO4)nc(Nc3ccccc3)n2)cc1	82.7%	40.2%	53.6%	55.8%	55.4%	59.1%	54.3%	78.4%	26.7%	67.5%
C#Cc1nc(/C=C/C(=O)NO)cs1	76.3%	7.85% (active)	-94.4% (active)	93.4%	-5.41% (active)	70.5%	63.3%	57.9%	-90.7% (active)	60.9%
CCOc1cccc(/C(N)=N/C(N)=N/c2nc3ccccc3s2)c1	49.9%	106%	87.9%	87.8%	58.3%	46.4%	92.2%	81.4%	13.2%	105%
CCOC(=O)c1ccc(NC2=CC(=O)C(C)=C(C)C2=O)cc1	88.5%	110%	78.7%	71.9%	81.6%	49%	91.6%	74.1%	46%	109%
